Results: PubChem BioAssay (NCATS)
Results filed as inconclusive are left out. Where a call stands in place of a potency, no number is given. Activity calls are given as the source filed them. Calls follow the shape of the dose curve; as a rule, active = well fitted curve in the direction sought with a large enough effect; inconclusive = small, poorly fitted or top-dose-only effect, or another doubt; inactive = no such curve, though single readings can be large; an effect the other way counts as inactive or inconclusive.

target: Calcium and integrin-binding protein 1 (Homo sapiens) (UniProt Q99828); assay: Validation qHTS for Identification of Calcium Integrin Binding protein 1 (CIB1) Competitor (AID 1508618); conditions: CIB1-GST / FITC-alphaIIb peptide fluorescence polarization; series mostly up to 114 µM
Sequence (Q99828 whole entry, looked up): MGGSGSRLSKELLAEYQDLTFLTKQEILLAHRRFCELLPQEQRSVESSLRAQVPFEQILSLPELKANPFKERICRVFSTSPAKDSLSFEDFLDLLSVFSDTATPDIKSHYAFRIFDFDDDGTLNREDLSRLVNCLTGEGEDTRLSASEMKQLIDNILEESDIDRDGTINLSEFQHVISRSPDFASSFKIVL
Excerpt: Assay Provider: Ulhas P. Naik, PhD
Sidney Kimmel Medical College
Thomas Jefferson University, Philadelphia, PA
Primary function of platelets is to maintain hemostasis. At the site of vascular injury, platelets adhere to adhesive proteins such as collagen and von Willebrand factor. Adherent platelets are activated and generate soluble platelet agonists such as thrombin, ADP and thromboxane A2. Following exposure of circulating platelets to these agonists, results in platelet shape change, granule secretion and activation of platelet integrin alphaIIb-beta3. Ligand binding to activated integrin alphaIIb-beta3 triggers outside-in signaling, leading to platelet aggregation, stabilization of platelet plug, and clot retraction. Upon atherosclerotic plaque rupture also causes platelet plug formation, which underlies a number of cardiovascular diseases such as myocardial infraction and stroke. A number of anti-platelet drugs such as aspirin, clopidogrel, prasugrel, vorapaxar, and eptifibatide are currently available to prevent the thrombotic complications. However, these anti-platelet agents have several limitations including inherent variability in individual responses, developing resistance, and serious bleeding side effects. For these reasons they are not suitable for long-term protection. Based on the experiences with current anti-platelet drugs, it appears that the most useful therapeutic approach is to intersect the secondary responses such as integrin outside-in signaling or recruitment of platelets by TxA2 and secreted ADP. Compounds, which can largely preserve the primary hemostatic function of platelets but inhibit secondary response will be most desired therapeutic agents for treatment of cardiovascular disease.
CIB1 is a calcium integrin binding protein, which specifically interact with the alphaIIb subunit of integrin alphaIIb-beta3. Binding of CIB1 to alphaIIb regulates the outside-in signaling in platelets, which is needed for thrombus stabilization and thrombus growth. […] Therefore, we propose that discovery of a small molecule that can prevent the association of CIB1 and alphaIIb-beta3 will be a potential anti-platelet agent that can block the thrombus formation without undue effect on hemostasis.
To develop fluorescence polarization (FP) assay using fluorescently labeled alphaIIb peptide and CIB1 protein. Using FP assay characterize the binding affinity, competitive inhibition, and acceptable Z factor (0.5 to1) in order to perform the HTS to identify small molecule compound that can prevent CIB1 binding to platelet integrin alphaIIbbeta3. This assay is screened against the NCATS LOPAC library to validate the amenability of the assay to qHTS.
[1] […]
7; Detection; Ex 480/ Em 540; ViewLux Fluorescence Read […]

Question: How did the outcome turn out when `COc1ccc(C(=O)N2CCCC2=O)cc1` was run?
Answer: Its outcome is “inactive”.

Question: How did the outcome turn out when `O=C(O)c1nn(Cc2ccc(Cl)cc2Cl)c2ccccc12` was run?
Answer: Its outcome is “inactive”.

target: Calcium and integrin-binding protein 1 (Homo sapiens) (UniProt Q99828); assay: Primary qHTS for Identification of Calcium Integrin Binding Protein 1 (CIB1) Competitor (AID 1508620); conditions: CIB1-GST / FITC-alphaIIb peptide fluorescence polarization; series mostly up to 114 µM; also: potency is read from the fitted curve at half-maximal effect
Method in brief: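 Fluorescence polarization competition: GST-tagged CIB1 (1 uM final) preincubated with compound 15 min at room temperature, then FITC-labelled alphaIIb peptide (100 nM final) added. After 15 min at room temperature, polarization read at Ex 480/Em 540.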

Question: With `C[C@]12CC[C@H](O)CC1=CC[C@@H]1[C@@H]2CC[C@]2(C)C(=O)CC[C@@H]12` as the compound, how does the Potency read?
Answer: The Potency was “inactive”.

Question: How did the Potency turn out when `CC(C)(C)OC(=O)c1ncn2c1[C@@H]1CCCN1C(=O)c1c(Br)cccc1-2` was run?
Answer: Its Potency is “inactive”.

Question: How did the Potency turn out when `OC(c1ccccc1)(c1ccccc1)C1CCNCC1` was run?
Answer: The Potency was “inactive”.

Question: Which Potency does the source give for `CCC(=O)O[C@H]1CC[C@H]2[C@@H]3CCC4=CC(=O)CC[C@]4(C)[C@H]3CC[C@]12C` here?
Answer: Its Potency is “inactive”.

Question: With `COc1ccc(C(=O)N2CCCC2=O)cc1` as the compound, how does the Potency read?
Answer: The Potency was “inactive”.

Question: `C#C[C@]1(O)C=C[C@H]2[C@@H]3CCC4=CC(=O)CC[C@@H]4[C@H]3CC[C@@]21CC` was tested. Which Potency did it give?
Answer: The Potency was “inactive”.

Question: `O=C(CCl)c1ccc(Cl)cc1Cl` was tested. Which Potency did it give?
Answer: Its Potency is “inactive”.

Question: How did the Potency turn out when `Nc1ccc(N)cc1` was run?
Answer: The Potency was “inactive”.

Question: `CCOC(=O)C1(c2ccccc2)CCN(CCc2ccc(N)cc2)CC1` was tested. Which Potency did it give?
Answer: The Potency was “inactive”.

Question: With `C=CCOC(Cn1ccnc1)c1ccc(Cl)cc1Cl` (centres undefined) as the compound, how does the Potency read?
Answer: Its Potency is “inactive”.

Question: How did the Potency turn out when `Clc1ccc(CO/N=C(\Cn2ccnc2)c2ccc(Cl)cc2Cl)c(Cl)c1` was run?
Answer: Its Potency is “inactive”.

Question: `Cc1nnc2n1-c1sc(CCc3ccc(CC(C)C)cc3)cc1C(c1ccccc1Cl)=NC2C` (centres undefined) was tested. Which Potency did it give?
Answer: Its Potency is “inactive”.

Question: For `C[N+]1(C)[C@@H]2CC[C@H]1CC(OC(=O)C(CO)c1ccccc1)C2` (some centres undefined), which Potency is on record?
Answer: The Potency was “inactive”.

Question: With `CCc1cc(OC)c(C[C@H](C)N)cc1OC` as the compound, how does the Potency read?
Answer: Its Potency is “inactive”.

Question: How did the Potency turn out when `CN1C(=O)[C@@H](NC(=O)c2cc3ccccc3[nH]2)N=C(c2ccccc2)c2ccccc21` was run?
Answer: The Potency was “inactive”.

Question: `C[C@]12CC[C@H]3[C@@H](CCC4=CC(=O)CC[C@@H]43)[C@@H]1CC[C@@H]2O` was tested. Which Potency did it give?
Answer: Its Potency is “inactive”.

Question: How did the Potency turn out when `CCC(OC(C)=O)C(CC(C)NC)(c1ccccc1)c1ccccc1` (centres undefined) was run?
Answer: Its Potency is “inactive”.

Question: How did the Potency turn out when `Nc1ccccc1C(=O)OCC(O)CO` (centres undefined) was run?
Answer: Its Potency is “inactive”.

Question: With `NC(=O)OCCCc1ccccc1` as the compound, how does the Potency read?
Answer: The Potency was “inactive”.

Question: How did the Potency turn out when `Oc1c(Br)cc(Br)cc1Br` was run?
Answer: The Potency was “inactive”.

Question: For `COc1ccc2[nH]cc(CCN(C(C)C)C(C)C)c2c1`, which Potency is on record?
Answer: Its Potency is “inactive”.

Question: For `CCOC(=O)C(c1c(O)c2ccccc2oc1=O)c1c(O)c2ccccc2oc1=O`, which Potency is on record?
Answer: Its Potency is “inactive”.

Question: How did the Potency turn out when `Clc1ccc(C(OCCN2CCCCC2)c2ccccc2)cc1` (centres undefined) was run?
Answer: Its Potency is “inactive”.

Question: For `c1cc2c(c(N3CCNCC3)c1)OCCO2`, which Potency is on record?
Answer: Its Potency is “inactive”.

Question: How did the Potency turn out when `C[C@@H]1CN(C2CCC(C#N)(c3ccc(F)cc3)CC2)CC[C@]1(C(=O)O)c1ccccc1` (some centres undefined) was run?
Answer: Its Potency is “inactive”.

Question: Which Potency does the source give for `C=CCN1CC[C@]23CCCC[C@H]2[C@H]1Cc1ccc(O)cc13` here?
Answer: The Potency was “inactive”.

Question: For `NC1(c2ccccc2)CCCCC1`, which Potency is on record?
Answer: The Potency was “inactive”.

Question: With `CC#C[C@]1(O)CC[C@H]2[C@@H]3C[C@H](C)C4=CC(=O)CC[C@]4(C)[C@H]3CC[C@@]21C` as the compound, how does the Potency read?
Answer: The Potency was “inactive”.

Question: How did the Potency turn out when `CC(CC(C#N)(c1ccccc1)c1ccccc1)N(C)C` (centres undefined) was run?
Answer: The Potency was “inactive”.

Question: `O=C(O)c1nn(Cc2ccc(Cl)cc2Cl)c2ccccc12` was tested. Which Potency did it give?
Answer: The Potency was “inactive”.

Question: With `CC[C@H](O)C(C[C@H](C)N(C)C)(c1ccccc1)c1ccccc1` as the compound, how does the Potency read?
Answer: The Potency was “inactive”.

Question: Which Potency does the source give for `CC(=O)OC1(c2ccccc2)CCN(CCc2ccccc2)CC1` here?
Answer: Its Potency is “inactive”.

Question: For `COc1cc(CC(C)N)c(OC)cc1Br` (centres undefined), which Potency is on record?
Answer: The Potency was “inactive”.

Question: `N#Cc1nn(-c2c(Cl)cc(C(F)(F)F)cc2Cl)c(N)c1S(=O)C(F)(F)F` (centres undefined) was tested. Which Potency did it give?
Answer: Its Potency is “inactive”.

Question: With `CC[C@]1(O)CC[C@H]2[C@@H]3CCC4=CCCC[C@@H]4[C@H]3CC[C@@]21C` as the compound, how does the Potency read?
Answer: The Potency was 31.6 µM (active).

Question: With `COCC(=O)N(c1c(C)cccc1C)C(C)C(=O)OC` (centres undefined) as the compound, how does the Potency read?
Answer: The Potency was “inactive”.

Question: `C[C@@H]1C[C@@H]([C@H](O)CC2CC(=O)NC(=O)C2)C(=O)[C@@H](C)C1` was tested. Which Potency did it give?
Answer: The Potency was “inactive”.
